High-throughput results as filed in PubChem BioAssay.
TSHR antag = antagonists of human thyroid stimulating hormone receptor | P16473 | TSHR-expressing cells, TSH-stimulated cAMP HTRF, 2 h; stronger effect = lower value | activity change, negative = inhibition, % at 11.5 µM | actives 0.2% (n = 330,000);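 active means activity change below a set negative limit, meaning inhibition stronger than a set level, cut at about -70% in these data; inconclusive means activity change between two set negative limits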; further: on the % scale 0 is the no-effect control and ±100 the full control effect
Target sequence (P16473 whole entry, looked up): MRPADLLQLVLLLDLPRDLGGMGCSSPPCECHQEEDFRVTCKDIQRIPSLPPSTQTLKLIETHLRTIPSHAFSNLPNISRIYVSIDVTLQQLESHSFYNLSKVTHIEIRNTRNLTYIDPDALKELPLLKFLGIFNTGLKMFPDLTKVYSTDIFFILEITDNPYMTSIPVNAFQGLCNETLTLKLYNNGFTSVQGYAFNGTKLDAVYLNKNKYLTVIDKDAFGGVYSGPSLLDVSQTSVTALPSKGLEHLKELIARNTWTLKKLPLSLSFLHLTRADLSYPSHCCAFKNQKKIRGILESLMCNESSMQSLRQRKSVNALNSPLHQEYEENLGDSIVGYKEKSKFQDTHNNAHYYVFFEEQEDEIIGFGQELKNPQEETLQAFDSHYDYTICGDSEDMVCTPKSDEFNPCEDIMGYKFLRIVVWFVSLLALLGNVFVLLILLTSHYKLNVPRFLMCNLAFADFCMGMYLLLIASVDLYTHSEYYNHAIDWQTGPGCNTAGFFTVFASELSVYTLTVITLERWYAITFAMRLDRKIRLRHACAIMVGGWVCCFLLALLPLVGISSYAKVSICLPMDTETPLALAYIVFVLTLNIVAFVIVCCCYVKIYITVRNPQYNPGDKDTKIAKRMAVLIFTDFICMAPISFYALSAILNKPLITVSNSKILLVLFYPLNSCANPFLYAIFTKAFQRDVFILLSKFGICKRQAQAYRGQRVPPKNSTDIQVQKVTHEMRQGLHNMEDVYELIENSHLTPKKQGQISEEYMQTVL
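Antagonism was scored as loss of TSH-driven cAMP in TSHR cells, stimulated with 4nM TSH (EC80) for 2 hours at 37 deg C and detected by homogeneous HTRF competition immunoassay.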
B2AR arrestin = agonists driving beta-arrestin recruitment to human beta2-adrenergic receptor. beta-arrestin recruitment to beta2AR, cell-based reporter. Potency, µM (series often up to 46.1 µM), for inactives: at the highest dose activation, usual class: activators. actives 0.02% (n = 330,000). P07550; active means well fitted activation curve with a large enough effect; inconclusive means small, poorly fitted or top-dose-only effect;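 further: potency means the concentration at half of the fitted maximal effect; 0% = DMSO controls and full agonism = EC100 isoproterenol or metaproterenol; nearly all actives have a fitted effect of over 65% in size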
DRD3 antagonist = blocks the human D3 dopamine receptor. D3R cells, DiscoveRx beta-arrestin luminescence, antagonist mode; stronger effect = lower value. max response, negative = inhibition, %. actives 2.5% (n = 360,000); in the data active means max response below about -50%; inconclusive means no clear call, values can overlap the other calls; further: on the % scale 0 is the no-effect control and ±100 the full control effect
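Cells plated overnight at 1500 cells/well, then exposed to library compounds with dopamine controls for 90 minutes at 37 degrees C. DiscoveRx reagent added for 30–60 minutes at room temperature; luminescence read, quantitative HTS format.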
D3 ag = D3 dopamine receptor (human) agonism; P35462; D3R DiscoveRx beta-arrestin cells, luminescence, 90 min; max activation, %; actives 0.58% (n = 410,000); AID 652048; in the data active means max activation above about 30%; further: 0% is about no effect
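Agonist-mode cell screen: cells plated at 1500/well and incubated overnight at 37 °C, then exposed to library compounds for 90 min at 37 °C. Detection reagent was added for 30–60 min at room temperature, and luminescence was read.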
Numbers without * were called inactive; ? = inconclusive; . = not tested or not shown. Rows were chosen to be rich in hits. Some 2.9% of all compounds tested hit in one or more screens of this group.

SMILES | TSHR antag | B2AR arrestin | DRD3 antagonist | D3 ag
CN(C1CCCCC1)S(=O)(=O)c1ccc2c(c1)c(=O)c(C(=O)NCc1ccc(Cl)cc1)cn2C | . | . | . | 8
Cc1oc2cc3oc(=O)c(CCC(=O)N[C@H](C(=O)O)C(C)C)c(C)c3cc2c1C | 5 | 0% | -16 | -1
c1ccc(CN2CCN(C(c3ccccc3)c3ccccc3)CC2)cc1 | 4 | -1% | -70* | -11
COC(=O)c1ccc(=O)n(Cc2ccco2)c1 | 9 | 0% | 3 | -5
O=S(=O)(Nc1ccccc1)c1ccc(Oc2ncc(C(F)(F)F)cc2Cl)cc1 | -8 | 0% | -63* | -1
Cc1ccccc1NC(=O)C1CCN(S(=O)(=O)c2ccccc2)CC1 | . | . | . | 8
CCCCN(C=O)c1c(CC)nc2c(OCCOc3ccc(F)cc3)cccn12 | . | . | 1 | 10
COc1cc(/C=N/NC(=O)c2cc(-c3ccc4c(c3)OCO4)n[nH]2)ccc1O | 26 | 0% | 38 | 61*
Cc1ccc(C)c(N)c1 | 10 | 0% | -1 | -9
O=C(NC(c1ccccc1)c1ccc2ccccc2n1)C1CCN(Cc2ccc(Cl)c(Cl)c2)CC1 (centres undefined) | . | . | -124* | -29
Cc1cccc(NC2=C/C(=N/S(=O)(=O)c3cccs3)c3ccccc3C2=O)c1 | 16 | -1% | -93* | -15
CCCc1ccccc1OCCNS(=O)(=O)c1cc2c(cc1C)OCC(=O)N2 | 0 | 0% | 4 | 42*
CCC1CCCCN1CCCNC(=O)c1cn(CC(C)C)c(=O)c2cc(OC)c(OC)cc12 (centres undefined) | 23 | 0% | -68* | -2
Cc1c(CC(=O)NCCc2ccccc2F)c(=O)oc2cc(O)c(Cl)cc12 | . | . | . | 6
NC(=O)SCC(=O)Nc1ccc(Cl)c(Cl)c1 | -12 | 0% | 0 | 1
CN1[C@@H](CC(=O)c2ccccc2)CCC[C@H]1C[C@H](O)c1ccccc1 | -16 | 1% | -75* | -91
COc1ccccc1CN1CCN(C2CCN(C(=O)Nc3ccccc3)CC2)C(=O)C1=O | . | . | . | 8
CCc1cccc(-n2nnc(-c3nsc(NC(=O)c4cccs4)n3)c2C)c1 | . | . | . | -4
CCOC(=O)C1CCCN(c2nc3c(S(=O)(=O)c4ccc(C)c(C)c4)nnn3c3ccc(Cl)cc23)C1 (centres undefined) | . | . | . | 2
COc1c(Cl)cc(C(=O)N(Cc2ccc(C)o2)C2CCS(=O)(=O)C2)cc1Cl (centres undefined) | . | . | . | -21
Cc1ccccc1-n1c(C)nnc1SCC(=O)NCC1CCCO1 (centres undefined) | 20 | -1% | -23 | -9
C=CCC1C=CCC(CC=C)N1C(=O)c1ccccc1[N+](=O)[O-] (centres undefined) | -12 | -1% | 17 | 2
Cc1cccnc1C(NC(=O)C1CCN(CCCc2ccccc2)CC1)c1ccc(Cl)cc1 (centres undefined) | . | . | -78* | -16
CCOC(=O)c1cnn(CCOC(=O)C2CC2)c1NC(=O)C1CC1 | 3 | -2% | -99* | 8
Cc1cccc(N(C)S(=O)(=O)c2cc(-c3cnc(C4CC4)o3)ccc2C)c1 | . | . | . | -10
SMILES | TSHR antag | B2AR arrestin | DRD3 antagonist | D3 ag
CCCOc1ccc(-c2nc(N3CCN(C)CC3)c3ccccc3n2)cc1 | -7 | -1% | -59* | -10
Cc1ccccc1CN1C(=O)c2ccccc2S(=O)c2ccc(C(=O)NCc3ccc4c(c3)OCO4)cc21 (centres undefined) | . | . | . | -2
CCN(CC1COc2ccccc2O1)C(=O)CN1C(=O)NC(C)(c2ccccc2)C1=O (centres undefined) | -2 | 0% | -13 | 55*
CC(=O)Nc1ccc(NC(=O)C2Cc3c(-c4ccco4)ccnc3O2)cc1 (centres undefined) | . | . | -61* | -8
Cc1ccc2oc(=O)c3cnn(CC(=O)NCCCOC(C)C)c3c2c1 | 12 | -2% | -84* | 2
O=C(CCCn1c(=O)c2sccc2n(Cc2ccc(F)cc2Cl)c1=O)NCc1ccc2c(c1)OCO2 | . | . | . | 5
Cc1cc(/C=N/N2CCN(C)CC2)c(C)n1-c1ccccc1F | 26 | -1% | -71* | -9
